# Shiga toxin inh = Shiga toxin inhibition. AID 2315. Vero cells, Shiga toxin protein synthesis inhibition reporter. 290,000 tested, 9.2% active. inhibition, % at 38.7 µM; in the data active means inhibition mostly above about 28%, no sharp cut-off; inactive means mostly below about 43%; further: 0% is about no effect
# Pf growth 96h = P. falciparum growth inhibition at 96 hours. P. falciparum luciferase reporter growth, 96 h. 320,000 tested, 6.9% active. Potency, µM (titrated, usually from 28.7 µM), for inactives: at the highest dose activity change, negative = inhibition, usual class: inhibitors; active means well fitted inhibition curve with a large enough effect; inconclusive means small, poorly fitted or top-dose-only effect, or another doubt; inactive means no such curve, though single readings can be large or run the other way; further: potency means the concentration at half of the fitted maximal effect; on the % scale 0 is the no-effect control and ±100 the full control effect
#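 Readout is luminescence from an integrated firefly luciferase in P. falciparum. Red cells, 2% hematocrit and 0.05% parasitemia final, were cultured with compound through two parasite generations (96 hours) at 37 C, 5% CO2.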
# Pf growth 48h = P. falciparum growth inhibition at 48 hours (one generation); P. falciparum luciferase growth in erythrocytes, 48 h; Potency, µM (top dose mostly 28.7 µM), inactives show top-dose activity change, negative = inhibition, actives largely listed as inhibitors; 310,000 tested, 5.9% active; active means well fitted inhibition curve with a large enough effect; inconclusive means small, poorly fitted or top-dose-only effect, or another doubt; inactive means no such curve, though single readings can be large or run the other way; further: potency means the concentration at half of the fitted maximal effect; on the % scale 0 is the no-effect control and ±100 the full control effect
#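 First compound was added to culture medium, then infected red cells at 0.1% parasitemia and 2% hematocrit (final). After incubation at 37 C under 5% CO2, luciferase detection reagent was dispensed and light output recorded.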
# CHX counter = counter-screen for Shiga toxin inhibitors: cycloheximide protein synthesis inhibition; cell reporter, cycloheximide protein synthesis inhibition counterscreen; max response, %; 300,000 tested, 12% active; in the data active means max response mostly above about 13%, no sharp cut-off; inactive means mostly below about 14%; further: read at 38.3 µM for the half of the compounds with a filed dose; 0% is about no effect
# SARS PLP yeast = blocks SARS-CoV papain-like protease in a yeast assay. S. cerevisiae expressing SARS-CoV PLpro, growth rescue. Potency, µM (top dose mostly 32.9 µM), for inactives: top-dose activity, positive = growth rescue, hits mostly activators. 330,000 tested, 0.19% active; further: potency means the concentration at half of the fitted maximal effect; 0% is about no effect; nearly all actives have a fitted effect of over 55% in size
# NS1 inh = inhibitors of influenza NS1 protein function | Potency, µM (doses to about 46.1 µM), for inactives: at the highest dose activity, positive = more growth | 270,000 tested, 0.4% active | AID 2326; further: potency means the concentration at half of the fitted maximal effect; actives are rising curves; nearly all actives have a fitted effect of over 50% in size
#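 Read-out: OD600 growth recovery of NS1-expressing budding yeast. Cells grown overnight at 30C in -URA glucose medium, washed, resuspended and diluted 1:100 in 2% galactose assay medium, pH 6.0. Same strain lacking NS1 served as positive control.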
# * = called active by the depositor; ? = inconclusive; . = not tested or not shown; + = active, no number. Shown are actives, neighbours in structure and some others; about 21% of the full set was active somewhere. Unless noted, the call rests on the fitted dose curve.
SMILES,Shiga toxin inh,Pf growth 96h,Pf growth 48h,CHX counter,SARS PLP yeast,NS1 inh
CC(C)(C)NC(=O)CSc1nc2cccnc2n1C1CCCCC1,-9,59%,?,-1,0%,-18%
COc1ccc([C@@H]2[C@@H]3C(=O)N(C(C)(C)C)C(=O)[C@@H]3[C@]3(Cc4ccc(Cl)cc4)C(=O)N(c4cccc(C)c4)C(=O)N23)cc1,-7,8.3µM*,?,-2,-2%,1%
Cc1cccc(C(=O)Nc2cccc(C(=O)N/N=C/c3ccncc3)c2)c1,-3,?,-23%,-2,-7%,3%
O=C(CCN1C(=O)/C(=C/c2ccccc2F)SC1=S)NCCCn1ccnc1,-3,?,?,-2,0%,-2%
COc1ccc(C)cc1NC(=O)CCNC(=O)Cn1ccc2ccccc2c1=O,-6,?,19%,-3,-1%,-4%
O=C(c1nc2ccccn2c1CN1CCC(Cc2ccccc2)CC1)N1CCCC1,-12,-2%,10µM*,-2,0%,2%
O=S(=O)(c1ccc(Cl)cc1)N1CCN(c2nc(-c3cccs3)nc3ccccc23)CC1,14,1.5µM*,3.7µM*,-3,12%,11%
O=C(NC1CCCCC1)c1c2c(nc3ccccc13)CCC2,-1,34%,-7%,7,1%,.
Cc1ccccc1NC(=O)c1sc2nc(N3CCOCC3)c3c(c2c1N)CCCC3,22,?,?,19*,0%,16%
N/C(CS(=O)(=O)c1ccccn1)=N\OC(=O)c1ccc(Cl)cc1,35,27%,22%,26*,1%,1%
COc1ccc(/C=C/C(=O)Nc2ccccc2C(=O)NCC(c2ccc(OC)cc2)N(C)C)cc1 (stereo unspecified),39*,?,?,10,0%,-21%
Cc1ccc(-n2c(SCn3nnc4ccccc4c3=O)nnc2-c2cccnc2)c(C)c1,-20,?,10µM*,2,2%,-3%
COc1cccc(/C=N/NC(=O)COc2cccc3cccnc23)c1O,32*,1%,?,19,0%,.
N/C(=N\OC(=O)c1ccc(=O)n(Cc2ccccc2)c1)c1ccccn1,63*,?,13µM*,30*,-2%,-3%
CCOCCCNC(=O)c1cc(Cl)c(NC(=O)C2=C(C)OCCS2)cc1OC,-3,28%,?,2,0%,-2%
CCCN(CC1CC1)c1nc(C)nc(Nc2c(Cl)cc(Cl)cc2Cl)c1Cl,.,.,.,.,.,-17%
O=C(/C=C/c1ccccc1)N1CCN(c2ccccn2)CC1,15,103%,17%,10,5%,-12%
O=C(CNC(=O)c1ccc(Cl)cc1Cl)OCCCn1c(=O)[nH]c2ccccc21,.,52%,8%,.,5%,.
N#Cc1cc(S(=O)(=O)c2ccccc2)c(N)[nH]c1=O,10,?,3.7µM*,4,2%,12%
O=C(Nc1ccc(N2CCOCC2)cc1)c1cn2ccccc2n1,56*,28%,22%,47*,-5%,16%
CCCn1nnc(NC(=O)c2ccccc2Br)n1,49*,.,56%,19,3%,7%
O=C(N/N=C/C=C/c1ccccc1)c1ccccn1,68*,-20%,83%,55*,-3%,-4%
c1ccc(-c2[nH]ncc2CN2CCN(Cc3ccc4c(c3)OCO4)CC2)cc1,-3,-32%,28%,0,-1%,0%
O=C(Nc1ccccc1C(=O)N1CCCCC1)c1cccc(S(=O)(=O)N2CCOCC2)c1,-8,35%,-15%,2,1%,2%
Cn1c(=O)c2c(nc(N3CCN(Cc4ccccc4)CC3)n2CCCc2ccccc2)n(C)c1=O,22,6.6µM*,3.7µM*,7,6%,-40%
SMILES,Shiga toxin inh,Pf growth 96h,Pf growth 48h,CHX counter,SARS PLP yeast,NS1 inh
CCOc1ccc(S(=O)(=O)N2CCOCC2)cc1[N+](=O)[O-],-3,0%,38%,-5,1%,5%
COc1cccc2c1nc(C)c1cc(C)oc12,40,-12%,67%,36*,-8%,-7%
Brc1ccc(/C=N/Nc2nncc(-c3ccccc3)n2)o1,-8,?,-18%,12,1%,.
O=C(Nc1ccc(OCc2ccccc2)cc1)c1cccnc1,41*,-12%,.,20*,2%,-8%
Cc1cc(C)n(-c2nnc(C)n2/N=C/c2cc(Br)ccc2OCc2ccccc2)n1,38,7%,4.7µM*,20*,-5%,-46%
c1ccc(CN2CCc3nc4ccccc4cc3C2)cc1,59*,156%,97%,26*,15%,-35%
O=C(Nc1ccc2c(c1)CCC2)c1cccs1,62*,-19%,-26%,54*,-4%,-32%
COc1cc(C(C)=O)ccc1Oc1ncnc2c1cnn2-c1ccc(C)c(C)c1,63*,?,?,32*,-15%,-5%
CCOC(=O)C1=C(CN2CCN(C(=O)c3ccco3)CC2)NC(=O)NC1c1ccc(C)cc1 (stereo unspecified),-19,?,13µM*,-2,7%,-1%
CCOC(=O)C1=C(C)NC(C)=C(C(=O)OCC)C1/C=C/c1ccccc1,9,?,?,2,-11%,-8%
COc1ccc(NC(=O)c2c(C)noc2-c2snnc2C)cc1,-15,2.9µM*,13µM*,11,-1%,2%
COc1ccc([C@H]2CC(=O)C=C(c3ccc4c(c3)sc3ccccc34)C2)cc1,.,?,?,.,-5%,.
Nc1nc(CSC(=S)N2CCCCC2)nc(Nc2ccccc2)n1,87*,74%,25%,40*,-2%,.
CCCC(NC(=O)C(C)N1CCN(S(=O)(=O)c2ccccc2)CC1)c1ccccc1 (stereo unspecified),.,10µM*,-23%,.,-3%,.
O=C(C[n+]1cccc(CNC(=O)c2ccc(OC(F)F)cc2)c1)Nc1cc(C(F)(F)F)ccc1Cl,-7,0.93µM*,1.7µM*,-2,-2%,5%
CCc1ccc(NC(=O)C(NS(=O)(=O)c2ccc3c(c2)CCN3C(C)=O)C(C)C)cc1 (stereo unspecified),-1,?,?,-1,2%,-2%
CC(=O)Nc1ccc(NC(=O)CSc2ccc3nnc(-c4ccccn4)n3n2)cc1,-5,0%,2%,1,0%,4%
Cc1cc(/C=C(\C#N)C(=O)NCc2ccco2)c(C)n1-c1ccc(C(=O)O)cc1,-3,?,7%,-2,1%,3%
CSc1ccc(NC(=O)[C@H]2CCCC[C@@H]2C(=O)O)cc1,.,.,.,.,.,-1%
CC(C)C[C@H](NC(=O)CNC(=O)[C@H](CCC(N)=O)NC(=O)[C@H](Cc1ccc(O)cc1)NC(=O)[C@@H](NC(=O)[C@H](Cc1ccc(O)cc1)NC(=O)CNC(=O)[C@@H](N)CCCN=C(N)N)C(C)C)C(=O)O,-6,.,.,-3,.,.
CN(C)CCOc1nc(-c2ccccc2)nc2c1oc1ccccc12,-8,10µM*,9.3µM*,2,-4%,-52%
COC(CNC(=O)c1ccc2c(c1)ncn2-c1cccc(C)c1)OC,4,13%,-9%,-1,1%,0%
O=C(CCCN1C(=O)NC2(CCCC2)C1=O)Nc1ccc(Cl)c(S(=O)(=O)N2CCOCC2)c1,.,?,?,.,1%,.
COc1ccc(-c2noc(N3CCC(C(=O)NCCCN4CCCC(C)C4)CC3)n2)cc1 (stereo unspecified),18,8%,-5%,+,1%,-1%
COc1cccc(OC)c1OCCCNC1CCCC1,-9,?,7%,-2,3%,7%
COC(=O)N/N=C/c1sc(N2CCCCC2)nc1-c1cccs1,65,?,?,22,-2%,.
